Source: PubChem (The Scripps Research Institute Molecular Screening Center)
DAX1 inh-1: DAX1 (NR0B1) inhibitors on StAR promoter, primary screen, cell-based, luminescence, SF-1 (NR5A1), full-length DAX-1. HEK293T StAR-luciferase reporter, SF-1/DAX-1 repression relief. inhibition, % at 6.8 µM. actives 1.1% (n = 370,000);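 active = inhibition above the mean over all tested compounds plus 3 SD, cut at about 3.6% in these data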;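 also: 0% = DAX-1 cells with DMSO and 100% = cells lacking DAX-1 with DMSO; higher inhibition means more luminescence from relief of DAX-1 repression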
hcDAF12 agonist: H. contortus DAF-12 nuclear receptor activators, primary screen, cell-based, luminescence, HEK293, lit1-tk-luc reporter; HEK293 hcDAF-12 lit1-tk-luc reporter; 0% DMSO, 100% Δ7-dafachronic acid; activation, % at 6.8 µM; actives 1.4% (n = 370,000); AID 652067, 2013;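 active = activation above the mean of all tested compounds plus 3 SD, cut at about 5.5% in these data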;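 also: 100% = response to 3 µM Δ7-dafachronic acid high control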
SMARCA2 activ: SMARCA2 (BRM) function activators, primary screen, cell-based, luminescence, high throughput. MG213 cells, MMTV-luciferase reporter, dexamethasone, overnight. activation, % at 9.1 µM. actives 1% (n = 370,000). AID 652017, 2013; in the data active = activation above about 7.8%;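 also: 0% = vehicle wells and 100% = reference activator wells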
hgDAF12 agonist: H. glycines DAF-12 receptor agonists, primary screen, cell-based, luminescence, HEK293, GAL4 fusion, UAS-luciferase. HEK293 GAL4-hgDAF12 UAS-luciferase reporter, agonist luminescence; normalized to butyrate control. activation, % at 6.8 µM. actives 1.8% (n = 370,000). AID 687014, 2013;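 active = activation above a cutoff set at the mean of all screened compounds plus 3 SD, cut at about 10% in these data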;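 also: 0% = DMSO wells and 100% = sodium butyrate wells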
DAX1 inh-2: DAX1 (NR0B1) inhibitors, primary screen, cell-based, HEK293, Gal4-DAX1, luciferase luminescence; actives 0.99% (n = 340,000); Nuclear receptor subfamily 0 group B member 1 (Homo sapiens), P51843; AID 504766, 2011; HEK293 Gal4-DAX1 luciferase reporter; inhibition, % at 6.75 µM;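 active = inhibition above the mean over all tested compounds plus 3 SD, cut at about 4.2% in these data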;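 also: 0% = DAX1-transfected cells with DMSO and 100% = empty-vector control cells with DMSO; inhibition shows as a rise in luminescence from relieved DAX1 repression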
Target sequence (P51843 207-470 limits assumed): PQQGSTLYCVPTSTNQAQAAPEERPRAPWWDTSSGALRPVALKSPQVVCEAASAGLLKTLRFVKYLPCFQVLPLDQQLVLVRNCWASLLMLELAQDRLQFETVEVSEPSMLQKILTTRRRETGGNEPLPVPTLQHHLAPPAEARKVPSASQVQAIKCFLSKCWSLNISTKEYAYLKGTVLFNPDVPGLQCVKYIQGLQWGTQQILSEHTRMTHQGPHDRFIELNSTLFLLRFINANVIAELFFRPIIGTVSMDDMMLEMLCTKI
ssDAF12 agonist: S. stercoralis DAF-12 nuclear receptor activators, primary screen, cell-based, luminescence, HEK293, GRIP1 co-expression, lit1-tk-luc. Nuclear hormone receptor DAF-12 (Strongyloides stercoralis). HEK293 ssDAF-12/GRIP1 lit1-tk-luc reporter; % of 3 µM dafachronic acid response. activation, % at 6.8 µM. actives 1% (n = 370,000). AID 652126, 2013;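 active = activation above the mean over all tested compounds plus 3 SD, cut at about 0.9% in these data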;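 also: 0% = DMSO-only wells and 100% = 3 µM delta7-dafachronic acid wells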
SMARCA2 act conf: SMARCA2 (BRM) function activators, confirmation, cell-based, luminescence, triplicate. shares compounds with SMARCA2 activ. MG213 cells, MMTV-luciferase with dexamethasone, overnight; MG213 cells expressing E1A, Rb sequestered; DMSO wells 0%, reference activator 100%. activation, % at 9.1 µM. actives 30% (n = 3,500);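 active = activation above its plate's cutoff, the mean activation of tested wells plus 3 SD, cut at about 7.9% in these data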
GAL4-VP16 Luc: GAL4-VP16 luciferase reporter activation, counter-screen for SMARCA2 (BRM) activator project, cell-based, pG5luc, luminescence, high throughput; shares compounds with SMARCA2 activ; HEK293 GAL4-VP16 pG5luc reporter; scaled: DMSO wells 0%, SAHA wells 100%; activation, % at 9.1 µM; actives 41% (n = 3,500); AID 686939, 2013;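 active = activation above the solvent-only control well mean plus 3 SD, averaged across control plates, cut at about 5.2% in these data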
LXR ag: LXR agonists, Gal4 luciferase reporter, confirmation, counter-screen for hcDAF-12 agonist project, cell-based, luminescence, HEK293, H. contortus campaign; shares compounds with hcDAF12 agonist; HEK293 Gal4-LXR tk-luc reporter, 24 h; normalized: DMSO 0%, positive control 100%; activation, % at 6.8 µM; 3,400 tested, under 10 active; AID 743027, 2013;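 active = mean percent activation of the reporter above a cutoff set as the average over tested compounds plus their standard deviation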
hcDAF12 ag: H. contortus DAF-12 receptor agonists, confirmation, cell-based, luminescence, HEK293, lit1-tk-luc, triplicate. activation, % at 6.8 µM. actives 61% (n = 3,400). shares compounds with hcDAF12 agonist. HEK293 hcDAF-12 lit1-tk-luc reporter; % of Δ7-dafachronic acid response;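 active = mean activation across triplicate tests above the threshold derived from the earlier primary screen, cut at about 5.5% in these data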;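 also: 0% = DMSO only wells and 100% = 3 µM Δ7-dafachronic acid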
hgDAF12 conf: H. glycines DAF-12 receptor agonists, confirmation, cell-based, luminescence, HEK293, GAL4-LBD fusion; actives 80% (n = 3,300); HEK293 GAL4-hgDAF12 luciferase reporter, agonist mode; percent of butyrate response; AID 743050, 2013; activation, % at 6.8 µM; shares compounds with hgDAF12 agonist;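 active = mean activation over triplicate wells above the hit cutoff derived from the earlier primary screen, cut at about 11% in these data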;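 also: 0% = DMSO low control and 100% = 2 mM sodium butyrate high control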
LXR ag 2: LXR agonists, Gal4 luciferase reporter, confirmation, counter-screen for hgDAF-12 agonist project, cell-based, luminescence, HEK293, H. glycines campaign. shares compounds with hgDAF12 agonist. 24 h. activation, % at 6.8 µM. 3,300 tested, under 10 active;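 active = mean activation of the triplicate above a set limit carried over from the primary screen, none filed active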
Active calls of the source: *; . = no result shown. This is a sample that favours compounds with a hit; in the whole collection about 4.8% have one here.

SMILES | DAX1 inh-1 | hcDAF12 agonist | SMARCA2 activ | hgDAF12 agonist | DAX1 inh-2 | ssDAF12 agonist | SMARCA2 act conf | GAL4-VP16 Luc | hgDAF12 conf | LXR ag 2 | others
Cc1cc(C)n2nc(C(=O)Nc3ccc4c(c3)OCO4)cc2n1 | 4.2* | 4.4 | 11.2* | 14.9* | 1.6 | 0.3 | 18.4* | 9.7* | 14.7* | 0.8
CCOc1ccc(-c2cc(C(=O)NN)[nH]n2)cc1 | 3.6 | 6.8* | 5.7 | 15.7* | 1.5 | 0.3 | . | . | 4.0 | 0.0 | LXR ag=-0.1;hcDAF12 ag=1.2
Cn1cnnc1SCC(=O)Nc1ccc2nc(SCc3ccccc3F)sc2c1 | 0.8 | 1.2 | 9.9* | 13.2* | 1.8 | -0.7 | 3.4 | 9.0* | 12.6* | 0.4
COc1ccc2nc(NC(=O)c3ccc(NC(=O)C4CCCO4)cc3)sc2c1 (stereo not given) | -0.7 | -1.3 | -1.7 | 0.4 | 0.4 | -0.4 | . | . | . | .
Nc1nc(COC(=O)c2ccco2)nc(Nc2ccccc2)n1 | 1.6 | -0.9 | 1.7 | 3.3 | 3.7 | -0.7 | . | . | . | .
N/C(=N\OC(=O)c1ccco1)c1ccccn1 | 2.7 | 1.7 | 11.8* | 13.8* | -1.0 | -0.4 | 7.9* | 9.2* | 7.1 | 0.3
O=C(N=Nc1c(O)[nH]c2ccccc12)c1ccco1 | 2.5 | 9.8* | 8.2* | 18.5* | 4.4* | 0.7 | 23.3* | 9.8* | 17.3* | 0.6 | LXR ag=1.2;hcDAF12 ag=10.3*
CC(C)(C)OC(=O)N/N=C/c1ccc(Br)cc1 | 4.2* | 2.9 | 8.2* | 21.1* | 3.7 | -0.8 | 8.3* | 10.0* | 16.3* | 0.6
Cc1cc(NC(=O)CCCC(=O)OCC(F)(F)C(F)F)cc(C)c1C(=O)O | 1.2 | -0.3 | 0.5 | -0.5 | 0.9 | -0.9 | . | . | . | .
CNC(=O)c1ccc(NC(=O)c2cc(S(=O)(=O)N3CCOCC3)ccc2N2CCCC2)cc1 | 0.6 | 0.1 | -3.5 | -0.3 | 0.8 | -1.4 | . | . | . | .
Cc1cccc(C)c1NC(=O)C(c1ccncc1)N1CCN(C)CC1 (stereo not given) | -0.4 | -0.9 | -1.5 | -3.2 | . | -1.1 | . | . | . | .
O=C(CS(=O)(=O)c1ccccc1)N1CCc2ccccc21 | 2.6 | 12.7* | 10.1* | 21.2* | 2.0 | 1.9* | 8.5* | 9.8* | 16.6* | 0.6 | LXR ag=0.7;hcDAF12 ag=9.1*
